This note sets out measurements from PubChem BioAssay (NCATS).

The nature of assay [1]: P-glycoprotein substrates identified in KB-8-5-11 adenocarcinoma cell line, qHTS therapeutic library screen (AID 1346987). Further: nearly all actives have a fitted effect of over 65% in size. Further: potency means the concentration at half of the fitted maximal effect. On activity change, negative = cytotoxicity: on the % scale 0 is the no-effect control and ±100 the full control effect. The procedure, abridged: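 KB-8-5-11: colchicine-selected sub-line of KB-3-1 over-expressing P-gp; assay medium lacked colchicine. 72 h drug exposure at 37 degree C, CellTiter-Glo.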
In general terms: Quantitative high-throughput screening tests each substance at several concentrations.

Assay [2] concerns Zika virus NS2B-NS3 protease (unlinked complex). The assay can be described thus: Primary screen GU Rhodamine qHTS for Zika virus inhibitors: Unlinked NS2B-NS3 protease assay (AID 1347159). Further: on the % scale 0 is the no-effect control and ±100 the full control effect; nearly all actives have a fitted effect of over 60% in size. Put shortly: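 Noncovalent NS2B hydrophilic domain/NS3 protease complex (25 nM final) in 10 mM Tris-HCl pH 8.0, 0.01% Tween 20, preincubated 15 min with compounds (up to 114 microM), then 1.5 microM Rhodamine110 substrate. Fluorescence change over 15 min fitted to 4-parameter Hill.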

For assay [3], the target named is Cytochrome P450 2D6 (Homo sapiens) (UniProt P10635). Put plainly: Cytochrome P450 family 2 subfamily D member 6 (CYP2D6) small molecule antagonists: luciferase biochemical (cell-free) qHTS assay (AID 1645840; active means well fitted curve in the direction sought with a large enough effect in the repeat runs; an effect the other way counts as inactive or inconclusive; further: nearly all actives have a fitted effect of over 55% in size; further: potency means the concentration at half of the fitted maximal effect). The procedure, abridged:
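P450-Glo luminescent screen: recombinant CYP2D6 enzyme–proluciferin substrate mix preincubated with compound 10 min at room temperature, then NADPH regeneration added for 1 h at room temperature. Detection reagent added for 20 min; luciferin light read as relative luminescence units.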

The target in assay [4] is Cytochrome P450 2C9 (Homo sapiens) (UniProt P11712). The assay can be described thus: Cytochrome P450 family 2 subfamily C member 9 (CYP2C9) small molecule antagonists: luciferase biochemical (cell-free) qHTS assay (AID 1645842; active means well fitted curve in the direction sought with a large enough effect in the repeat runs; an effect the other way counts as inactive or inconclusive; further: nearly all actives have a fitted effect of over 55% in size; further: potency means the concentration at half of the fitted maximal effect). The procedure, abridged:
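Luminescence, after 20 min with luciferin detection reagent, reflected CYP2C9 turnover during a 1 h NADPH-driven reaction at 37C. Enzyme-substrate mix contained 0.4% bovine serum albumin and was preincubated with compound 10 min at room temperature.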

The subject of assay [5] is CRL-7250. The assay can be described thus: Cytotoxic Profiling of Annotated Libraries Using Quantitative High-Throughput Screening (AID 1296008). Further: nearly all actives have a fitted effect of over 60% in size. Further: potency means the concentration at half of the fitted maximal effect. On max response: on the % scale 0 is the no-effect control and ±100 the full control effect. As to conditions: Five cell lines viability, CellTiter-Glo ATP luminescence, 48-72 h; max response: active compounds read low. Put shortly:
(§1)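 Cells exposed to compounds for 48 or 72 hr at 37 degrees Celsius. Viability read as ATP-coupled luminescence with CellTiter-Glo after 10 min at room temperature.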
(In general: In ATP-based viability assays light output follows the ATP content of the culture.)

Assay [6] deals with CRL-7250. The assay can be described thus: qHTS assay to identify novel small-molecules to repurpose for Merkel cell carcinoma treatment (AID 1296009). Further: nearly all actives have a fitted effect of over 60% in size. As to conditions: MCC and control cell lines, CellTiter-Glo viability, 72 h; series mostly up to 92 µM. The procedure, abridged: (§2)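 Cells were incubated with compound for 72 hr at 37 degree celsius before CellTiter-Glo addition. Luminescence was normalized with no-cell wells as full cytotoxicity and DMSO as baseline.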

The test system of another assay is HACAT. The assay is described as above. As to conditions: MCC and control cell lines, CellTiter-Glo viability, 72 h; at 44.8 µM (top of the series) unless noted. The procedure, abridged: as §2
Another assay deals with HeLa. The assay can be described thus: Primary qHTS to identify gynecologic anti-cancer compounds using libraries of approved drugs and bioactive compounds (AID 1345084). Further: nearly all actives have a fitted effect of over 55% in size. Further: potency means the concentration at half of the fitted maximal effect. On activity change, negative = cytotoxicity: on the % scale 0 is the no-effect control and ±100 the full control effect. As to conditions: Gynecologic cancer cell panel viability, ATPlite luminescence, 48 h; series mostly up to 57.5 µM. The procedure, abridged: (§3)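 Cells, 1,000 per well, plated 16 h, then exposed 48 h at 37 C to compounds. Viability by ATPlite luminescence after 15 min at room temperature.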

Another assay relates to SKOV3. The description is as above. As to conditions: Gynecologic cancer cell panel viability, ATPlite luminescence, 48 h; series mostly up to 57.5 µM. Put shortly: as §3
The nature of assay [7]: Primary qHTS for inhibitors of nuclear receptor binding SET domain protein 2 (NSD2) in an isogenic RCH-ACV NSD2 p.E1099K mutant (9B) (AID 1645876). Further: nearly all actives have a fitted effect of over 70% in size. Further: potency means the concentration at half of the fitted maximal effect.
Assay [8] is described as follows: Primary qHTS for inhibitors of nuclear receptor binding SET domain protein 2 (NSD2) in an RCH-ACV wild type WT cells (2C) (AID 1645877). Further: nearly all actives have a fitted effect of over 70% in size. Further: potency means the concentration at half of the fitted maximal effect.
The subject of the next assay is KB-3-1. The assay can be described thus: Cytotoxic Profiling of Annotated Libraries Using Quantitative High-Throughput Screening (AID 1296008). Further: nearly all actives have a fitted effect of over 60% in size. Further: potency means the concentration at half of the fitted maximal effect. On max response: on the % scale 0 is the no-effect control and ±100 the full control effect. As to conditions: Five cell lines viability, CellTiter-Glo ATP luminescence, 48-72 h; max response: active compounds read low. The procedure, abridged: as §1
The next assay relates to NIH3T3. The assay can be described thus: qHTS assay to identify novel small-molecules to repurpose for Merkel cell carcinoma treatment (AID 1296009). Further: nearly all actives have a fitted effect of over 60% in size. As to conditions: MCC and control cell lines, CellTiter-Glo viability, 72 h; at 44.8 µM (top of the series) unless noted. The procedure, abridged:
as §2

The nature of assay [9]: P-glycoprotein substrates identified in KB-3-1 adenocarcinoma cell line, qHTS therapeutic library screen (AID 1346986). Further: nearly all actives have a fitted effect of over 60% in size. Put shortly: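 Compounds were tested in dose-response against KB-3-1 and KB-8-5-11 cells at 37 degree C for 72 h, and viability was measured by luminescence. AC50 values came from curve fitting with class-based activity calls.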

Each structure is given as a SMILES string. Records with an inconclusive call do not appear. Values without a mark were called inactive. Active and inactive are the calls of the source. Unless noted, the call rests on the fitted dose curve; in most records, active means well fitted curve in the direction sought with a large enough effect; inconclusive means small, poorly fitted or top-dose-only effect, or another doubt; inactive means no such curve, though single readings can be large; an effect the other way counts as inactive or inconclusive.

Chain of Cytochrome P450 2C9 (Homo sapiens) (P11712 whole entry, looked up): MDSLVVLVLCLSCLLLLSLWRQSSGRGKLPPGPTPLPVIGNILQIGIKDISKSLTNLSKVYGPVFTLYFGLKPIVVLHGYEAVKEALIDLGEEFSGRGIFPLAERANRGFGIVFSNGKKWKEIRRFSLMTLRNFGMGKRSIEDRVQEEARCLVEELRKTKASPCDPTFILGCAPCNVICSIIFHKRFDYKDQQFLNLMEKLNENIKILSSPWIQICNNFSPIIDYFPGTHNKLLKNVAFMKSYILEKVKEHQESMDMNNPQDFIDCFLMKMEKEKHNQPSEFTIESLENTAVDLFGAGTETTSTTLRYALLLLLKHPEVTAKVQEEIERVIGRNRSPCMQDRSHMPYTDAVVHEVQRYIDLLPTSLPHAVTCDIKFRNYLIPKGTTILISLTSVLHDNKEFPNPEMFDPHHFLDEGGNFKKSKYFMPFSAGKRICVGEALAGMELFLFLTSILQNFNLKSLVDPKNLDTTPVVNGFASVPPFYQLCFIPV
Chain of Cytochrome P450 2D6 (Homo sapiens) (P10635 whole entry, looked up): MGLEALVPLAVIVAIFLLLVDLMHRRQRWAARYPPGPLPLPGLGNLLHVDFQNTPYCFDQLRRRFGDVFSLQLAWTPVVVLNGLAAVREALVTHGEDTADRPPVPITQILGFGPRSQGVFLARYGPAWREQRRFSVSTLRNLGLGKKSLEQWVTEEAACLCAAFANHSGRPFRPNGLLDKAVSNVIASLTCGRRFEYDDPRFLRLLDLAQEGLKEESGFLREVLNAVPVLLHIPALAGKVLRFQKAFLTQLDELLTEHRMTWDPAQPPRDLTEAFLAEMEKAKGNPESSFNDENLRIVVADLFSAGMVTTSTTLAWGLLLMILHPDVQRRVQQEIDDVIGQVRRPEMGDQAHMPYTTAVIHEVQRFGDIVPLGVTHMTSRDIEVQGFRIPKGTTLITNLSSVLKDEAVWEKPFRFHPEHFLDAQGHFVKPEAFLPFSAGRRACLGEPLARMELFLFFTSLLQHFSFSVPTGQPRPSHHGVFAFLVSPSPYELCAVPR

In the case of `CN1CCC2=C(C1)c1ccccc1Cc1ccccc12`, the Potency entry (in assay [1]; in [2]; in assay [4]; with CRL-7250 [6]; in the assay with HeLa; with SKOV3) was “inactive” each time. Moreover, the Potency in assay [3] is 477 nM (active). The call in the assay on CRL-7250 [5] and in the assay on HACAT was inactive.
`CC(=O)O[C@H]1C[C@@H](C)O[C@H]2O[C@@H]3CC4CC[C@@H]5C(CC[C@]6(C)[C@@H](C7=CC(=O)OC7)CC[C@]56O)[C@@]4(C=O)C[C@H]3O[C@]21O` (some centres not stated): the Potency in assay [1] is 86.2 nM (active); in [7], 48.3 nM (active); in assay [8] it was 68.2 nM (active); in the assay on CRL-7250 [5], 43.2 nM (active); in the assay with KB-3-1, 68.5 nM (active); with HeLa, 126 nM (active). In addition, the Potency with SKOV3 was 112 nM (active).
Regarding `CC(=O)C1CCC2C3CCC4C[C@@H](O)CCC4(C)C3CCC12C` (some centres not stated), the max response with CRL-7250 [5] is 3.25%; in the assay with KB-3-1 it was 0.129%. Besides, the call with NIH3T3 was inactive. In the assay with HeLa, the Potency result is “inactive”.
Consider `C/C=C(\C)C(=O)OC1CC2C(CC=C3CC(OC4CC(OC)C(OC5CC(OC)C(OC6CC(OC)C(OC7CC(OC)C(O)C(C)O7)C(C)O6)C(C)O5)C(C)O4)CCC32C)C2(O)CCC(C(C)=O)C12C` (configuration not stated), for which the outcome is “inactive [at 9.29 µM]” in assay [9], “inactive [at 9.29 µM]” in assay [1], “inactive [at 9.27 µM]” in the assay on HACAT and “inactive [at 9.27 µM]” in the assay with NIH3T3. In [2], the Potency entry is “inactive”. Further, the max response in the assay on CRL-7250 [5] is -2.08%. Further, the result with KB-3-1 was inactive. Also, the activity change, negative = cytotoxicity in the assay with SKOV3 is -3.35% [at 11.6 µM].
On to `C[C@]12CC[C@@H](O[C@@H]3O[C@H](CO)[C@@H](O)[C@H](O)[C@H]3O)C[C@@]1(O)CCC1C2CC[C@]2(C)[C@@H](C3=CC(=O)OC3)CC[C@]12O` (some centres not stated), for which the Potency was 159 nM (active) in assay [1]; 79.6 nM (active) in assay [7]; 112 nM (active) in assay [8]; 126 nM (active) in the assay on CRL-7250 [5]; 200 nM (active) with KB-3-1; 398 nM (active) in the assay on HeLa. The Potency with SKOV3 was 355 nM (active). The Potency entry in [2] is “inactive”. The outcome in the assay with NIH3T3 is “inactive [at 17.4 µM]”.
`C/C=C1/CN2CC[C@]34C(=Nc5ccccc53)[C@@H]2C[C@@H]1[C@H]4C(=O)OC`: the Potency result (in assay [1]; in [2]; in [7]; in the assay on HeLa; in the assay on SKOV3) was “inactive” in each case. Besides, the max response in the assay on CRL-7250 [5] is 2.71%; with KB-3-1, -1.68%.
Take `CC1(C)C(=O)N(c2ccc(C#N)c(C(F)(F)F)c2)C(=S)N1c1ccc(C(N)=O)c(F)c1`: the Potency result (in assay [2]; in [3]; in [7]; in [8]; with HeLa; in the assay on SKOV3) was “inactive” each time. Further, the Potency in assay [4] was 19000 nM (active). Moreover, the max response in the assay on CRL-7250 [5] was 4.24%; in the assay on KB-3-1, -16.1%. In addition, the result in the assay with HACAT was inactive.
`O=C(N[C@H]1CN2CCC1CC2)c1cc2cccc(Cl)c2s1`: the Potency entry (in [2]; in assay [4]; in the assay with SKOV3) was “inactive” each time. Also, the Potency in [3] was 16900 nM (active). The max response with CRL-7250 [5] was -12.3%; in the assay with KB-3-1 it was 2.28%.
Take `C[C@H]1CN(CC[C@H](O)C2CCCCC2)CC[C@@]1(C)c1cccc(O)c1`: the Potency result (in assay [1]; in [2]; in the assay on HeLa; in the assay with SKOV3) was “inactive” throughout. In assay [3], the Potency is 5350 nM (active). The values for the max response with CRL-7250 [5] and in the assay on KB-3-1 were 4.91% and -5.46%, respectively.
